This is part of a sample that, as a whole, favours compounds with a hit. Of some 79,000 tested, about 15% had one in any assay. Calls of active or inactive are those of the source. Rule as the data show it: active = growth inhibition above about 70%; inactive = the rest.

The nature of the first experiment: NCI Yeast Anticancer Drug Screen. Data for the cln2 rad14 strain (AID 165).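 Also: 0% = growth equal to vehicle treated cultures.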 The settings on record: S. cerevisiae cln2 rad14 strain, at 50.0 µM (retest, dose inferred, filed as 5.0), active compounds read high. In short, it runs like this: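 Compounds are applied to the cln2 rad14 yeast strain, and growth is then compared with that of vehicle-treated cultures to give inhibition.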
As to `COc1ccc(C(=O)[O][Sn]([c]2ccccc2)([c]2ccccc2)[c]2ccccc2)c(OC)c1OC`, the growth inhibition was 99% (active).

Turning to `CCC(CC)C1(C(=O)OCCN(CC)CC)CCCCC1`, the growth inhibition was 9% (inactive).

Consider `O=C1OC(=O)C2C1C1C(c3ccccc3)=C(c3ccccc3)C2(O)C2C(=O)OC(=O)C12` (stereo not given), for which the growth inhibition was 17% (inactive).

Take `C/C(=C/CC1CCC2C3=CCC4CC(O)CCC4(C)C3CCC12C)C(C)C(C)C` (stereo not given): the growth inhibition is 69% (inactive).

For the molecule `CCC1(CC(=O)O)OCCc2c1[nH]c1c(C)c(Cl)ccc21` (stereo not given), the growth inhibition was 96% (active).

`CN(C)CCCSc1c2ccccc2nc2cccc([N+](=O)[O-])c12`: the growth inhibition was 18% (inactive).

For the molecule `CC1OC(OP(=O)(OCc2ccccc2)OCc2ccccc2)C(OC(=O)c2ccccc2)C(OC(=O)c2ccccc2)C1I` (stereo not given), the growth inhibition is 95% (active).

For the molecule `C#CC(CC(C)CC(C)(C)C)NC` (stereo not given), the growth inhibition was 53% (inactive).

As to `N#CCCN(CCC#N)Cc1cc(-c2ccccc2)ccc1O`, the growth inhibition is -8% (inactive).

Take `Cc1ccc(NC(=O)CCCC(=O)C(C#N)c2ccccc2C)cc1C` (stereo not given): the growth inhibition was -5% (inactive).

In the case of `C[C@H]1CC[C@@H]2[C@@H](C)[C@H]3[C@H](C[C@H]4[C@@H]5CC=C6C[C@@H](O)CC[C@]6(C)[C@H]5CC[C@]34C)N2C1`, the growth inhibition was 98% (active).

Take `Cc1nc(-c2ccc(N=Cc3ccc(N(CCOS(C)(=O)=O)CCOS(C)(=O)=O)cc3)cc2)cs1`: the growth inhibition was 33% (inactive).

Regarding `COc1ccc2nc3cccc([N+](=O)[O-])c3c(NCCO)c2c1`, the growth inhibition was 97% (active).

For the molecule `Oc1ccc(C2CCCCC2)cc1`, the growth inhibition was 37% (inactive).

As to `CCCCCc1cc(Cl)cc(Cl)c1O`, the growth inhibition is -6% (inactive).

On to `C=C1C(=O)OC2/C=C(\C(=O)O)CC/C=C(\C)CC(OC(=O)/C=C(\C)CC)C12` (stereo not given), for which the growth inhibition was 69% (inactive).

Regarding `O/N=C(/Cc1nc2cc(Cl)c(Cl)cc2nc1C/C(=N/O)c1ccncc1)c1ccncc1`, the growth inhibition is 68% (inactive).

Consider `Cc1cc(NC(=S)SCc2ccc3c(c2)OCO3)ccc1Br`, for which the growth inhibition is 99% (active).

With `CN1C(=O)OC(C)(c2ccccc2)C1=O` (stereo not given), the growth inhibition was -1% (inactive).

Consider `O=C1c2ccccc2C(=O)c2c1cccc2[N+](=O)[O-]`, for which the growth inhibition is 86% (active).

On to `O=[N+]([O-])c1ccccc1Oc1ccc([N+](=O)[O-])c(C(F)(F)F)c1`, for which the growth inhibition was 45% (inactive).

On to `Cc1ccc(O)c(N=Nc2ccc(Cl)cc2)c1`, for which the growth inhibition was -8% (inactive).

Regarding `CC(C)Cc1cc2c(cc1O)CCC1C2CC[C@@]2(C)C1CC[C@@H]2O` (stereo not given in full), the growth inhibition was 98% (active).

As to `CCOC(=O)CC1(C)C(=O)CCCC1=O`, the growth inhibition is -2% (inactive).

Consider `OC(c1cc(-c2ccc(Cl)cc2Cl)nc2ccccc12)C1CCCCN1` (stereo not given), for which the growth inhibition is 97% (active).

For the molecule `COc1ccc(N=Cc2cc(Br)cc(Br)c2O)cc1.COc1ccc(N=Cc2cc(Br)cc(Br)c2O)cc1.[Co]`, the growth inhibition was 66% (inactive).

Regarding `Cc1ccc[n+](CC(=O)C2CCC3C4CC=C5CC(O)CCC5(C)C4CCC23C)c1` (stereo not given), the growth inhibition was 25% (inactive).

As to `CN(C)CC(C)(C)C(/C=C/c1ccccc1)=N\Nc1ccccc1`, the growth inhibition is 47% (inactive).

As for `COC1(OC)C2(Cl)C(Cl)=C(Cl)C1(Cl)C1C2C2CC1(C(=O)O)c1ccccc12` (stereo not given), the growth inhibition was 26% (inactive).

Consider `NC(N)=N/N=C(\c1ccc(F)cc1)c1ccc(C(F)(F)F)cc1`, for which the growth inhibition is 93% (active).

As for `O=C1CC(c2ccccc2Cl)C(c2ccccc2Cl)C1` (stereo not given), the growth inhibition was 97% (active).

On to `O=C(Cl)c1ccc(N=Nc2ccccc2)cc1`, for which the growth inhibition is 23% (inactive).

As to `O=[N+]([O-])c1ccccc1N=Nc1c(O)[nH]c2ccc(S(=O)(=O)O)cc12`, the growth inhibition was 94% (active).

In the case of `Cc1ccccc1N=NC(C(=O)c1ccccc1)C(=O)c1ccccc1`, the growth inhibition is 95% (active).

Take `CCCCC(CC)(COC(C)=O)COC(C)=O`: the growth inhibition was 5% (inactive).

For the molecule `NCCOB(c1ccccc1)c1ccccc1`, the growth inhibition is 99% (active).

As to `O=C(Nc1ccccc1C(=O)O)c1ccccc1`, the growth inhibition is -14% (inactive).

In the case of `O=[N+]([O-])c1ccc(Sc2c3ccccc3nc3ccccc23)nc1`, the growth inhibition is 98% (active).

For `Cc1oc2c(c1C(=O)c1ccccc1)C(=O)c1ccccc1C2=O`, the growth inhibition is 98% (active).

As for `OC1(c2ccccc2)CCN(c2c3ccccc3nc3ccccc23)CC1`, the growth inhibition was 30% (inactive).

The same experiment, now with this note: S. cerevisiae cln2 rad14 strain, at 50.0 µM, active compounds read high.
Regarding `COc1ccc(C(=O)[O][Sn]([c]2ccccc2)([c]2ccccc2)[c]2ccccc2)c(OC)c1OC`, the growth inhibition was 88.2% (active).

`CCC(CC)C1(C(=O)OCCN(CC)CC)CCCCC1`: the growth inhibition is 3.5% (inactive).

For `O=C1OC(=O)C2C1C1C(c3ccccc3)=C(c3ccccc3)C2(O)C2C(=O)OC(=O)C12` (stereo not given), the growth inhibition was 52.5% (inactive).

Regarding `C/C(=C/CC1CCC2C3=CCC4CC(O)CCC4(C)C3CCC12C)C(C)C(C)C` (stereo not given), the growth inhibition was 81.5% (active).

On to `CCC1(CC(=O)O)OCCc2c1[nH]c1c(C)c(Cl)ccc21` (stereo not given), for which the growth inhibition is 97.2% (active).

Consider `CN(C)CCCSc1c2ccccc2nc2cccc([N+](=O)[O-])c12`, for which the growth inhibition was -47.8% (inactive).

For `CC1OC(OP(=O)(OCc2ccccc2)OCc2ccccc2)C(OC(=O)c2ccccc2)C(OC(=O)c2ccccc2)C1I` (stereo not given), the growth inhibition is 88.5% (active).

In the case of `C#CC(CC(C)CC(C)(C)C)NC` (stereo not given), the growth inhibition was 76% (active).

As for `N#CCCN(CCC#N)Cc1cc(-c2ccccc2)ccc1O`, the growth inhibition is -14.9% (inactive).

For `Cc1ccc(NC(=O)CCCC(=O)C(C#N)c2ccccc2C)cc1C` (stereo not given), the growth inhibition is -19.1% (inactive).

As to `C[C@H]1CC[C@@H]2[C@@H](C)[C@H]3[C@H](C[C@H]4[C@@H]5CC=C6C[C@@H](O)CC[C@]6(C)[C@H]5CC[C@]34C)N2C1`, the growth inhibition is 91.2% (active).

Regarding `Cc1nc(-c2ccc(N=Cc3ccc(N(CCOS(C)(=O)=O)CCOS(C)(=O)=O)cc3)cc2)cs1`, the growth inhibition is -45.7% (inactive).

For the molecule `COc1ccc2nc3cccc([N+](=O)[O-])c3c(NCCO)c2c1`, the growth inhibition is 87.2% (active).

With `Oc1ccc(C2CCCCC2)cc1`, the growth inhibition is 5.7% (inactive).

In the case of `CCCCCc1cc(Cl)cc(Cl)c1O`, the growth inhibition was -13.2% (inactive).

`C=C1C(=O)OC2/C=C(\C(=O)O)CC/C=C(\C)CC(OC(=O)/C=C(\C)CC)C12` (stereo not given): the growth inhibition is 69.8% (inactive).

For the molecule `O/N=C(/Cc1nc2cc(Cl)c(Cl)cc2nc1C/C(=N/O)c1ccncc1)c1ccncc1`, the growth inhibition is 84.5% (active).

For the molecule `Cc1cc(NC(=S)SCc2ccc3c(c2)OCO3)ccc1Br`, the growth inhibition was 87.2% (active).

`CN1C(=O)OC(C)(c2ccccc2)C1=O` (stereo not given): the growth inhibition is 78% (active).

Turning to `O=C1c2ccccc2C(=O)c2c1cccc2[N+](=O)[O-]`, the growth inhibition is 85.2% (active).

For `O=[N+]([O-])c1ccccc1Oc1ccc([N+](=O)[O-])c(C(F)(F)F)c1`, the growth inhibition was 45.9% (inactive).

For the molecule `Cc1ccc(O)c(N=Nc2ccc(Cl)cc2)c1`, the growth inhibition is 7.2% (inactive).

On to `CC(C)Cc1cc2c(cc1O)CCC1C2CC[C@@]2(C)C1CC[C@@H]2O` (stereo not given in full), for which the growth inhibition was 89.3% (active).

Turning to `CCOC(=O)CC1(C)C(=O)CCCC1=O`, the growth inhibition was -27.5% (inactive).

For the molecule `OC(c1cc(-c2ccc(Cl)cc2Cl)nc2ccccc12)C1CCCCN1` (stereo not given), the growth inhibition was 64.7% (inactive).

Take `COc1ccc(N=Cc2cc(Br)cc(Br)c2O)cc1.COc1ccc(N=Cc2cc(Br)cc(Br)c2O)cc1.[Co]`: the growth inhibition is 52.7% (inactive).

In the case of `Cc1ccc[n+](CC(=O)C2CCC3C4CC=C5CC(O)CCC5(C)C4CCC23C)c1` (stereo not given), the growth inhibition is 90.1% (active).

With `CN(C)CC(C)(C)C(/C=C/c1ccccc1)=N\Nc1ccccc1`, the growth inhibition is 97.3% (active).

Turning to `COC1(OC)C2(Cl)C(Cl)=C(Cl)C1(Cl)C1C2C2CC1(C(=O)O)c1ccccc12` (stereo not given), the growth inhibition was 91.5% (active).

Turning to `NC(N)=N/N=C(\c1ccc(F)cc1)c1ccc(C(F)(F)F)cc1`, the growth inhibition was -12.7% (inactive).

Regarding `O=C1CC(c2ccccc2Cl)C(c2ccccc2Cl)C1` (stereo not given), the growth inhibition is 95.5% (active).

Regarding `O=C(Cl)c1ccc(N=Nc2ccccc2)cc1`, the growth inhibition is 49.2% (inactive).

In the case of `O=[N+]([O-])c1ccccc1N=Nc1c(O)[nH]c2ccc(S(=O)(=O)O)cc12`, the growth inhibition was 95.6% (active).

With `Cc1ccccc1N=NC(C(=O)c1ccccc1)C(=O)c1ccccc1`, the growth inhibition is 90% (active).

For `CCCCC(CC)(COC(C)=O)COC(C)=O`, the growth inhibition is 42.5% (inactive).

On to `NCCOB(c1ccccc1)c1ccccc1`, for which the growth inhibition was 99% (active).

On to `O=C(Nc1ccccc1C(=O)O)c1ccccc1`, for which the growth inhibition was -11.6% (inactive).

On to `O=[N+]([O-])c1ccc(Sc2c3ccccc3nc3ccccc23)nc1`, for which the growth inhibition is 96.7% (active).

With `Cc1oc2c(c1C(=O)c1ccccc1)C(=O)c1ccccc1C2=O`, the growth inhibition was 92.8% (active).

`OC1(c2ccccc2)CCN(c2c3ccccc3nc3ccccc23)CC1`: the growth inhibition is 99% (active).

For the origin of these results see PubChem BioAssay (NCI).
